# High-throughput results from PubChem.
# Sampled rows, rich in hits. Any-hit rate of the full collection: about 4.2%.
# SW480 rerep = induces DNA re-replication in SW480 colon adenocarcinoma cells. SW480 DNA re-replication, Hoechst DNA content imaging, 48 h. Potency, µM (titrated, usually from 46.1 µM), for inactives: at the highest dose re-replication activation, actives largely listed as activators. 340,000 compounds, 1.8% hits; note: % of control where 0% means no effect; nearly all actives have a fitted effect of over 55% in size
#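 Quantitative HTS format with DMSO vehicle controls; 48 hr drug incubation at 37 C, then 40 min Hoechst staining and scanning imager measurement at 405 nm excitation.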
# Integrin act MD = activators of alpha7 integrin expression for muscular dystrophy; Potency, µM (series often up to 38.3 µM), for the others: at the top dose activation, actives largely listed as activators; alpha7betagal myoblasts, beta-gal FDG fluorescence, 48 h; 350,000 compounds, 0.064% hits;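 note: 100% = response of the positive control SU9516; nearly all actives have a fitted effect of over 60% in size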
#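 Alpha7betagal+/- myoblasts (passage 13) were plated 16-24 hr, then exposed to compounds (1:260 dilution of DMSO stock) for 48 hours at 37C. After MPER lysis, β-galactosidase reporter activity was read as FDG fluorescence (ex 480/em 540) after 30 minutes.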
# Mito fusion act = mitochondrial division inhibition or fusion activation. S. cerevisiae fusion-defective mutant growth rescue, CellTiterGlo 48 h. Potency, µM (series often up to 46.1 µM), for the others: top-dose growth rescue (activation), hits mostly activators. 320,000 compounds, 0.23% hits. AID 485298; note: % of control where 0% means no effect; nearly all actives have a fitted effect of over 45% in size
#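 S. cerevisiae fusion-defective temperature-sensitive mutants (e.g. fzo1-1, mgm1-5) grown 48 h at 37C in YPEG (ethanol/glycerol non-fermentable) medium with 23 nl compound per well; growth rescue read as CellTiterGlo luminescence.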
# AT treatment = candidate therapy for ataxia-telangiectasia; 320,000 compounds, 0.19% hits; AID 485349; Potency, µM (doses to about 57.5 µM), for inactives: at the highest dose activation, hits mostly activators; F2112 A-T fibroblasts, KAP-1 phosphorylation AlphaLISA; neocarzinostatin DNA damage 30 min before lysis; note: % of control where 0% means no effect; nearly all actives have a fitted effect of over 45% in size
#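 ATM-like activity read as KAP-1 phosphorylation via AlphaLISA donor/acceptor antibody pairs after lysis and 6 hr at 25C. Cells were ATM-null patient fibroblasts (F2112, hTERT), dosed 60 min, then exposed to the DSB inducer NCS for 30 min.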
# MCF10A rerep = induces DNA re-replication in MCF 10a normal breast cells | 350,000 compounds, 2.9% hits | AID 624296 | Potency, µM (titrated, usually from 46.1 µM), inactives show at the highest dose activity, positive = re-replication, most hits filed as activators | MCF 10A DNA re-replication, Hoechst nuclear intensity, 48 h; note: % of control where 0% means no effect; nearly all actives have a fitted effect of over 50% in size
# An asterisk follows results filed as active; ? = inconclusive; nt = not tested or not shown; [ ] = another dose, or the depositor's remark. Calls come from the whole dose curve; as a rule, active = well fitted activation curve with a large enough effect; inconclusive = small, poorly fitted or top-dose-only effect; inactive = no such curve, though single readings can be large or run the other way. Potency is the fitted concentration of half-maximal effect.
SMILES,SW480 rerep,Integrin act MD,Mito fusion act,AT treatment,MCF10A rerep
COc1ccc(-c2ccnc3nc(N4CCOCC4)nn23)cc1,-6.2%,8.0%,4.9%,11.3%,-1.4%
O=C(CSc1nnc(-c2c[nH]c3ccccc23)n1CC1CCCO1)Nc1ccc2c(c1)OCCO2 (stereo not drawn),0.0%,2.6%,-0.7%,6.1%,29.1µM*
COC1=C(Nc2ccc(OC)cc2)C(=O)c2ccccc2C1=O,23.1µM*,-7.1%,4.6%,-9.2%,?
COc1ccccc1[C@@H]1C(c2cccc(Cl)c2)=NN(c2ccc(Br)cc2)[C@H]1C(=O)N1CCOC1=O,3.26µM*,16.6%,3.2%,9.2%,?
CN(C)CC(O)CN(c1ccccc1)c1ccccc1 (stereo not drawn),-22.0%,-0.4%,-5.1%,4.1%,-16.5%
CC(C)(C)C(=O)Nc1ccc(C(=O)N/N=C/c2ccccc2OC(=O)c2ccc(Cl)cc2)cc1,2.59µM*,6.0%,10.8%,0.1%,11.7%
COc1ccc(CCNC(=O)c2cc(S(=O)(=O)N3CCCCC3)ccc2Cl)cc1,18.4µM*,2.4%,4.6%,2.4%,?
COc1cc(/C=C/c2ccc3c(Br)cc(Br)c(O)c3n2)ccc1O,?,-65.8%,-1.8%,12.1%,13µM*
CC(C)n1cc(NC(=O)c2cc(-c3ccccc3)on2)cn1,5.17µM*,9.6%,5.5%,nt,3.66µM*
CSc1nnc(C)c(=O)n1COC(=O)c1cc(Cl)ccc1[N+](=O)[O-],-12.3%,24.8%,0.2%,-4.0%,4.0%
O=C(CCN1C(=O)C2C3CCC(C3)C2C1=O)Nc1ccc(Br)cc1 (stereo not drawn),11.6µM*,26.8%,-0.7%,1.4%,18.5%
Cc1c(Cl)cccc1NC(=O)Cn1cc(C(F)(F)F)cc(Cl)c1=O,-3.2%,1.2%,-4.2%,-1.0%,-16.2%
CCCCn1c(N)c(N(CCOC)C(=O)CCS(=O)(=O)c2ccc(Cl)cc2)c(=O)[nH]c1=O,-3.4%,18.6%,11.0%,12.4%,0.8%
COc1cc(/C=C(\C#N)c2nc3ccccc3[nH]2)cc(OC)c1O,?,-25.1%,-2.1%,-7.6%,?
CC1=C[C@@H](O)CC(C)(C)[C@@H]1/C=C/C(C)=C/C=C/C(C)=C/C=C/C=C(C)/C=C/C=C(C)/C=C/C1=C(C)C[C@H](O)CC1(C)C,?,nt,nt,nt,29.9µM*
O=C(O)/C=C/C(=O)c1ccc2c(c1)CCc1ccccc1-2,4.11µM*,-39.9%,-21.6%,2.9%,3.66µM*
N#CCC(=O)Nc1ccc(C(=O)OCC(=O)NCCCc2ccccc2)cc1,-6.8%,5.3%,-4.0%,-4.9%,-11.1%
CC1CCc2c(sc3[nH]c(=S)n(C)c(=O)c23)C1 (stereo not drawn),10.3µM*,-1.8%,31.2%,-17.1%,21.2%
COc1ccc2[nH]cc(C(=O)CN3CC(C)CC(C)C3)c2c1 (stereo not drawn),-3.4%,?,-2.4%,6.7%,-4.3%
O=C(c1ccc([N+](=O)[O-])o1)N1CCN(c2nc3c(Cl)cccc3s2)CC1,?,-27.3%,24.0%,10.1%,7.31µM*
CCOc1cc(C(=O)N/N=C/C(Br)=C/c2ccccc2)cc(OCC)c1OCC,?,-27.6%,-21.3%,10.3%,1.3µM*
O=C(Nc1ccc(Cl)cn1)c1ccc([N+](=O)[O-])o1,2.91µM*,-66.3%,-3.1%,15.7%,11.6µM*
O=C(O)c1ccc(S(=O)(=O)N[C@H](Cc2ccc([N+](=O)[O-])cc2)C(=O)O)cc1,nt,nt,-3.2%,-11.7%,nt
CCOc1ccc(CN(C)C(=O)c2cccc(S(=O)(=O)Nc3ccccc3OC)c2)cc1OC,nt,14.8%,nt,nt,nt
Cc1sc2nc(CN3CCOCC3)[nH]c(=S)c2c1C,-12.1%,-31.0%,1.0%,6.8%,-1.9%
SMILES,SW480 rerep,Integrin act MD,Mito fusion act,AT treatment,MCF10A rerep
Cc1cc(C(=O)CSc2nnc(-c3ccco3)o2)c(C)n1C,?,-17.2%,nt,1.2%,20.5%
CCOC(=O)c1c(NC(=O)/C=C/c2ccc3c(c2)OCO3)sc(C)c1CC,2.1%,-12.1%,-4.1%,4.8%,8.2µM*
O=C(CSC1=NCCS1)NCc1ccco1,?,-20.7%,-0.7%,7.7%,23.1µM*
S=c1[nH]nc(-c2cc3ccccc3o2)n1Cc1ccccc1,1.9%,3.8%,14.1µM*,-8.7%,16.0%
CCn1c(=O)c(=O)[nH]c2cc(C(=O)N(C)Cc3ccc(OC)c(F)c3)ccc21,0.6%,-19.0%,0.1%,-3.5%,1.2%
CCOC(=O)Cc1nnc(NC(=O)CSc2nncn2C)s1,?,19.5%,-0.9%,3.2%,6.51µM*
COc1ccc(Cl)cc1S(=O)(=O)N1CCN(C(=O)COc2ccccc2)CC1,1.2%,21.2%,0.3%,5.1%,1.3%
O=C(Cn1cc([N+](=O)[O-])cn1)Nc1nc2ccccc2s1,?,25.2%,-4.8%,-8.4%,20.6µM*
COc1cc(/C=N/Nc2ccc([N+](=O)[O-])cn2)cc(OC)c1O,16.4µM*,-19.6%,-2.7%,-1.0%,20.6µM*
NS(=O)(=O)c1ccc(-c2ccc(/C=C3\SC(=S)N(C4CCS(=O)(=O)C4)C3=O)o2)cc1 (stereo not drawn),0.7%,-34.4%,-5.8%,6.1%,-4.0%
O=C(c1ccc(-n2cccn2)cc1)N1CCN(c2ncccc2C(F)(F)F)CC1,-5.4%,-28.7%,0.5%,0.9%,-10.6%
C/C(=N/Nc1ccc(C(=O)c2c(C)cc3ccccn23)cc1[N+](=O)[O-])c1ccc(O)cc1,14.9%,2.6%,nt,nt,-1.4%
O=C(CSC1=Nc2ccccc2C2CC=NN12)NCc1ccco1 (stereo not drawn),?,-44.1%,nt,-4.2%,20.6µM*
COc1cccc(NC(=O)c2cc3c(=O)n4ccccc4nc3n(CC(C)C)c2=N)c1,-4.8%,19.3%,0.5%,1.9%,-0.7%
N.N.N.N.N.N.N.N.N.N.N.N.N.N.O.O.[Ru+4].[Ru+5].[Ru+5],nt,nt,-39.5%,nt,nt
COc1ccccc1-c1cc(-c2ccccc2)nc(SC(C(N)=O)c2ccccc2)c1C#N (stereo not drawn),9.2µM*,-69.7%,-4.4%,2.2%,?
CCC(=O)Nc1cccc(C2=NN(c3ccccc3)C(c3ccc(OC)cc3)C2)c1 (stereo not drawn),18.4µM*,2.2%,28.4%,22.4µM*,?
Cc1ccccc1C1c2[nH]c3ccccc3c2C[C@H]2C(=O)N(c3ccccc3C(=O)NCCN3CCOCC3)C(=O)N12 (stereo partly drawn),-3.6%,-14.0%,6.4%,-2.7%,?
Cn1cccc1/C=C1\SC(=Nc2cccc(O)c2)NC1=O,59.7%,3.0%,3.0%,-11.8%,9.2µM*
CCOC(=O)C1CCCN(C(=O)c2ccccc2NC(=O)C2=C(C)OCCS2)C1 (stereo not drawn),-24.3%,?,14.4%,-3.5%,-1.3%
Cc1ccc(-c2cc(C(=O)N3CCCc4ccccc43)c3ccccc3n2)cc1,?,0.0%[7.66 µM],16.0%,-2.6%,20.6µM*
COC(=O)C1C(=O)c2c([nH]c(C(=O)OCC3CCCO3)c2C)CC1C (stereo not drawn),0.5%,0.0%,1.2%,-1.2%,6.1%
CC1(C)C[C@H](O)[C@]2(CO)[C@H](O)C[C@]3(C)C(=CCC4[C@@]5(C)CC[C@H](O)C(C)(C)C5CC[C@]43C)[C@@H]2C1 (stereo partly drawn),3.3%,-9.7%,nt,2.0%,?
